In article PMC5540273 (PLoS ONE, 2017) one finds Kd data, which are given here for three compounds.
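Note: kd values determined as follow-up on hits from a single-replicate KINOMEscan panel screen.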

In this test the test system is PLK1.
A word on the Kd: it is the equilibrium constant for the complex coming apart. Read a low Kd as a tighter complex. In turn, `C[C@@H](Oc1cc(-n2cnc3ccc(NC(=O)NC(C)(C)C)cc32)sc1C(N)=O)c1ccccc1Cl` [GSK346294] registered an equilibrium dissociation constant (Kd) of 7.3 nM.
To `COc1ccc(COc2cc(-n3cnc4ccccc43)sc2C(N)=O)cc1` [GSK1024304] belongs 37 nM.
The result for `O=C(NCCNc1ccnc(Nc2ccc(F)cc2)n1)Nc1ccccc1F` [GSK1379880] reads over 10000 nM.
